Shown are actives, neighbours in structure and some others; about 0.87% of the full set was active somewhere.
USP1 inh = blocks the human USP1/UAF1 deubiquitinase complex | O94782 | recombinant USP1/UAF1, Ub-Rhodamine cleavage fluorescence | Potency, µM (doses to about 57.1 µM), most hits filed as inhibitors | 0.23% of 390,000 active; further: nearly all actives have a fitted effect of over 60% in size
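Step one: compound is pinned into 1nM USP1/UAF1 in HEPES pH 7.8 buffer with TCEP. Step two: 15 min room-temperature incubation. Step three: Ub-Rho (150nM final) starts cleavage, tracked by fluorescence over six one-minute reads.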
EPAC1 antagonist = EPAC1 (human) antagonism; O95398; EPAC1 GEF assay, Rap1b-BODIPY-GDP exchange fluorescence; Potency, µM (titrated, usually from 115 µM), actives largely listed as inhibitors; 0.14% of 360,000 active; AID 720709; further: nearly all actives have a fitted effect of over 50% in size
EPAC1 ag = EPAC1 (human) agonism; EPAC1 agonist qHTS, biochemical assay; response scale: 100% = response to 6.5 mM cAMP; Potency, µM (doses to about 154 µM), usual class: activators; 0.073% of 360,000 active; AID 720707; further: nearly all actives have a fitted effect of over 60% in size
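Nucleotide exchange by EPAC1 (100 nM) on Rap1B–BODIPY-GDP (250 nM) in the presence of 50 uM GDP is tracked fluorescently at 480/540 nm over 30 min. Signals are normalized to a 6.5 mM cAMP control.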
EPAC2 antagonist = EPAC2 (human) antagonism; Q8WZA2; 0.18% of 360,000 active; AID 720708; EPAC2 GEF exchange of Rap1B-BODIPY-GDP, fluorescence; Potency, µM (top dose mostly 114 µM), hits mostly inhibitors; further: nearly all actives have a fitted effect of over 45% in size
Target sequence (Q8WZA2 whole entry, looked up): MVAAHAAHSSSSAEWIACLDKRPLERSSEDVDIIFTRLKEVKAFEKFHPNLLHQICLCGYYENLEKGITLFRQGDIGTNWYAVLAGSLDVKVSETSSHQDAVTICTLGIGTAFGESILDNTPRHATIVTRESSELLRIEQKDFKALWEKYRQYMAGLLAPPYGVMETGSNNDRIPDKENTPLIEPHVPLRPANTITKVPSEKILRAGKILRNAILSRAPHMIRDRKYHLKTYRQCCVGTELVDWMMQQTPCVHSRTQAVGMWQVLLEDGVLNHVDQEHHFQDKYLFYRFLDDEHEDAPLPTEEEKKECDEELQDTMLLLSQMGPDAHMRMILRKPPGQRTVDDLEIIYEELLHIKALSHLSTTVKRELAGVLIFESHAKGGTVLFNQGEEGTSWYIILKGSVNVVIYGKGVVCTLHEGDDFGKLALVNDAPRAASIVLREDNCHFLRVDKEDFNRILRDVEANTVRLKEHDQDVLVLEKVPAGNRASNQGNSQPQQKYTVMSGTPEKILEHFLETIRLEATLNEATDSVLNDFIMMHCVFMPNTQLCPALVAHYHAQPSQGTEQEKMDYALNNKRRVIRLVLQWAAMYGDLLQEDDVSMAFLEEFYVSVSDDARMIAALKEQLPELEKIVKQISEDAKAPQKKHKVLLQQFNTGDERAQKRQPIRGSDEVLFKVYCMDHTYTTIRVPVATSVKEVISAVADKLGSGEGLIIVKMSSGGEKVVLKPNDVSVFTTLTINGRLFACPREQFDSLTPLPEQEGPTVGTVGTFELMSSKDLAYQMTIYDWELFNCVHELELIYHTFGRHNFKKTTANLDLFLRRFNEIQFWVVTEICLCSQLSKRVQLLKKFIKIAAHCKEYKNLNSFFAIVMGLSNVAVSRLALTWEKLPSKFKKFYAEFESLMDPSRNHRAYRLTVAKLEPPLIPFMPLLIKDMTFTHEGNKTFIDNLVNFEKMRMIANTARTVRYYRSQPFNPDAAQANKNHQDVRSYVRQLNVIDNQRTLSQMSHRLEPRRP
FBPA coupling cs = inhibits coupling enzyme system, counter-screen for aldolase hits; coupling enzyme system counterscreen, AmpLite Red fluorescence; activity change, negative = inhibition, % at 58.2 µM, hits read low; 0.67% of 290,000 active; in the data active means activity change below about -30%
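Coupling enzymes only (glyceraldehyde-3-phosphate) + compound, at 57.5 uM final, 10 min RT; add substrate/coupling/AmpLite Red mix, 20 min RT; fluorescence ex 525/em 598 nm. Actives flag coupling-system interference.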
EPAC2 ag = EPAC2 (human) agonism. Q8WZA2. AID 720711. Potency, µM (highest dose often 154 µM), hits mostly activators. EPAC2 activation, biochemical qHTS; response scale: 100% = 6.5 mM cAMP response. 0.079% of 360,000 active; further: nearly all actives have a fitted effect of over 50% in size
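Exchange assay: 100 nM EPAC2 with 250 nM Rap1B-BODIPY-GDP and 50 uM GDP. Fluorescence (ex 480/em 540 nm) read every 5 min for 30 min at room temperature. Data normalized to 6.5 mM cAMP as agonist control.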
Each line names hits and unclear results; the compound was inactive in the other large screens. Unless noted, the call rests on the fitted dose curve; in most records, active means well fitted curve in the direction sought with a large enough effect; inconclusive means small, poorly fitted or top-dose-only effect, or another doubt; inactive means no such curve, though single readings can be large; an effect the other way counts as inactive or inconclusive.

C[C@@H](NC(=O)C1(c2ccccc2)CCN(C(=O)OC(C)(C)C)CC1)C(=O)N[C@@H](C(=O)O)c1ccccc1	EPAC1 antagonist 56.2µM, EPAC2 antagonist inconclusive
O=C(O)c1cccc(NC2=C(n3nnc4ccccc43)C(=O)c3ccccc3C2=O)c1	USP1 inh 28µM, FBPA coupling cs -32
Oc1c(C=Nc2ccccc2)sc2ccccc12	none
O=[N+]([O-])c1cc(Cl)ccc1NCCc1ccccn1	EPAC2 antagonist 56µM
O=C(COC(=O)/C=C/c1cccc(F)c1)NC1CC1	none (no result: FBPA coupling cs)
O=C1C(=Cc2ccccc2Cl)CCc2ccccc21	EPAC1 antagonist inconclusive, EPAC2 antagonist 35.5µM (no result: USP1 inh, FBPA coupling cs)
C=CCNC(=S)Nc1cccc2ccccc12	FBPA coupling cs -51
O=C(O)c1cccc(NS(=O)(=O)c2ccc3nnn(O)c3c2)c1	none
CCOC(=O)CSc1nc2ccc(N3CCOCC3)cc2c(=O)n1Cc1ccccc1	FBPA coupling cs -31.9
O=C(O)c1ccc2cccnc2n1	FBPA coupling cs -39
Cc1ccc(NS(=O)(=O)c2ccccc2)c2c1CC(C)(C)O2	FBPA coupling cs -46.1
NS(=O)(=O)c1cccc(C(=O)NC2CCSc3ccccc32)c1 (stereo not given)	none
COc1cccc(NC(=O)CNC(=O)c2ccc(C)cc2)c1	none
CC(=O)NS(=O)(=O)c1ccc(NC(=O)CSc2ccc(C)cc2)cc1	none
Cc1ccc(N(CCO)C(=S)Nc2ccccc2)cc1	none
COc1ccc2[nH]c3c4c(ccc3c2c1)C(=O)C=CC4=O	USP1 inh inconclusive, FBPA coupling cs -38
CCCCN(CC)c1nc(N)c2c(N)nc(OCC)cc2c1C#N	USP1 inh inconclusive, EPAC1 antagonist inconclusive, FBPA coupling cs -48.3
O=[N+]([O-])c1ccc(NN=Cc2cccc(O)c2)nc1	none (no result: FBPA coupling cs)
CC[C@@]1(c2ccccc2OC)ON(c2ccccc2C(F)(F)F)C1=O	EPAC2 antagonist 14.1µM (no result: FBPA coupling cs)
O=[N+]([O-])c1ccc(C=NN2CCOCC2)s1	none (no result: FBPA coupling cs)
COc1ccc(OC)c(/C=c2\sc3nc(-c4cccs4)nn3c2=O)c1	USP1 inh 31.6µM, EPAC1 ag 112µM, EPAC2 ag 100µM
CCOc1ccc(CCN2C(=O)C(=O)N([C@@H](CC(C)C)CN3CCC[C@H]3CN3C(=O)C(=O)NC[C@@H]3CC(C)C)C[C@@H]2CC(C)C)cc1	none (no result: USP1 inh, FBPA coupling cs)
CCc1ccccc1NC(=O)Cn1ccn(-c2ccc(OC)cc2)c(=O)c1=O	none
CC(=O)Nc1c(C)nn(-c2ccccc2)c1N1CCC(C(=O)NCc2ccc(F)cc2)CC1	none (no result: EPAC1 antagonist, EPAC1 ag, EPAC2 antagonist, FBPA coupling cs, EPAC2 ag)
COc1cc(-c2c(CCO)sc3ccccc23)cc(OC)c1OC	EPAC2 antagonist 47µM (no result: USP1 inh, FBPA coupling cs)
CCN1CCc2c(sc(NC(=O)c3ccc(C(=O)c4ccccc4)cc3)c2C(N)=O)C1	none
CC1(C)Oc2cc(N)c([N+](=O)[O-])cc2O1	none
CC(C)NC(=O)CC1Nc2c3ccccc3nc(=S)n2C1=O (stereo not given)	FBPA coupling cs -35
Cc1c(CCC(=O)O)c(=O)oc2c(C)c3occ(-c4ccc(Cl)cc4)c3cc12	USP1 inh inconclusive, EPAC1 antagonist 40µM, EPAC1 ag inconclusive, EPAC2 ag inconclusive
COc1ccc(C(NC(=O)c2cc(OC)ccc2OC)c2ccccc2)cc1 (stereo not given)	EPAC2 antagonist 45µM
Cc1ccc(S(=O)(=O)/N=C2\C=C(NS(=O)(=O)c3ccccc3)C(=O)c3ccccc32)cc1	USP1 inh 18µM, EPAC1 antagonist inconclusive, EPAC2 antagonist inconclusive (no result: FBPA coupling cs)
N#C/C(=C\c1coc2ccccc2c1=O)C(N)=S	none
CC(NC(=O)/C(C#N)=C/c1ccc(N2CCOCC2)cc1)c1ccccc1 (stereo not given)	EPAC1 ag 89µM, EPAC2 ag inconclusive
Cc1ccc(C)c(C(O)c2ncc(-c3cccc(F)c3)[nH]2)c1 (stereo not given)	none (no result: USP1 inh, FBPA coupling cs)
CCOC(=O)CSc1nc2ccccc2c(=O)n1CCN1CCOCC1	none
NC(=O)c1c(NC(=O)c2ccccc2)sc2c1CCN(Cc1ccccc1)C2	USP1 inh 8.9µM, EPAC2 ag 89µM
O=C(CN1C(=O)C2CC=C(Cl)CC2C1=O)N1CCOCC1 (stereo not given)	FBPA coupling cs -36
CC(=O)N1CCN(S(=O)(=O)c2ccc3c(c2)CC(=O)N3)CC1	none (no result: FBPA coupling cs)
Cc1cc(C)c(S(=O)(=O)/N=C2\C=C(Nc3ccc(C(=O)O)cc3)C(=O)c3ccccc32)c(C)c1	USP1 inh 14µM, EPAC1 ag 100µM, FBPA coupling cs -42
COc1cccc(C(C[N+](=O)[O-])c2c(C)[nH]n(-c3ccccc3)c2=O)c1 (stereo not given)	EPAC1 antagonist inconclusive, FBPA coupling cs -44
c1ccc(C2=Nn3c(Cn4nnc5ccccc54)nnc3SC2)cc1	none
CC(C)(C)C(=O)c1sc2nc(-c3cccs3)cc(C(F)(F)F)c2c1N	USP1 inh 1.26µM
CCN1C(=O)c2cccc3c(Cl)ccc(c23)C1=O	none
COc1ccc(C(=O)C=Cc2ccc(OCc3ccccc3)c(OC)c2)cc1OC	none (no result: FBPA coupling cs)
NC(=O)c1c(NC(=O)c2c(F)cccc2F)sc2c1CCN(Cc1ccccc1)C2	USP1 inh inconclusive
COC(=O)C1=C(C)Nc2nnnn2C1c1ccc(Cl)cc1Cl (stereo not given)	none
COC(=O)c1ccc(/C=C(\C#N)C(=O)NC(C)c2ccccc2)cc1 (stereo not given)	none
Cc1cc(C)c(S(=O)(=O)Nc2ccc[nH]c2=O)c(C)c1	FBPA coupling cs -72
N#C/C(=C\c1coc2ccc(O)cc2c1=O)C(=O)Nc1nc2ccccc2s1	USP1 inh 25.1µM, EPAC1 ag 89.1µM, EPAC2 ag 31.6µM
Cc1cccc(-n2nnnc2SCC(=O)NCC2CCCO2)c1 (stereo not given)	none
C=C1N(C)c2cc([N+](=O)[O-])c(N)cc2C1(C)C	FBPA coupling cs -41.1
COc1ccc(CCNC(=O)C(C)OC(=O)c2cccs2)cc1OC (stereo not given)	none
CCOC(=O)C1=C(C)NC(=O)CC1c1cc2c(cc1[N+](=O)[O-])OCO2 (stereo not given)	FBPA coupling cs -53
COC(=O)c1cc(C(=O)c2ccccc2)n2c(=O)/c(=C\N(C)C)sc12	none
O=C1NC(=O)C2(N1)C(=O)c1cccc3cccc2c13 (stereo not given)	USP1 inh 35µM, EPAC1 ag 112µM, EPAC2 ag inconclusive (no result: FBPA coupling cs)
O=C(Nc1cc(C(=O)Nc2ccccc2C(=O)O)cc(C(=O)Nc2ccccc2C(=O)O)c1)c1ccccc1	USP1 inh inconclusive, EPAC1 antagonist 10µM (no result: FBPA coupling cs)

Compound activity from PubChem BioAssay.
